13 compounds from ChEMBL document CHEMBL1961873, “Compounds: GSK PKIS; Assays: Nanosyn kinase panel” (2012) can be followed below.

Assay [1] has as its target Serine/threonine-protein kinase PAK 6 (Homo sapiens) (UniProt Q9NQU5). To be noted: at 1 µM.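 Further: values are mean percent inhibition of PAK6 kinase.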
In assay [2] the test system is Tyrosine-protein kinase ABL1 (Homo sapiens), P00519 [E255K]. To be noted: at 0.1 µM.
Assay [3] has the same test system. To be noted: at 1 µM.
Assay [4] relates to Tyrosine-protein kinase ABL1 (Homo sapiens), P00519 [H396P]. To be noted: at 0.1 µM.
Assay [5] shares this test system. To be noted: at 1 µM.
Assay [6] relates to Tyrosine-protein kinase ABL1 (Homo sapiens), P00519 [M351T]. To be noted: at 0.1 µM.
For assay [7] the test system is unchanged. To be noted: at 1 µM.
Assay [8] has as its system Tyrosine-protein kinase ABL1 (Homo sapiens), P00519 [Q252H]. To be noted: at 0.1 µM.
For assay [9] the test system is unchanged. To be noted: at 1 µM.
In assay [10] the test system is Tyrosine-protein kinase ABL1 (Homo sapiens), P00519 [T315I]. To be noted: at 0.1 µM.
The test system is the same in assay [11]. To be noted: at 1 µM.
Assay [12] has as its system Tyrosine-protein kinase ABL1 (Homo sapiens), P00519 [Y253F]. To be noted: at 0.1 µM.
The test system is the same in assay [13]. To be noted: at 1 µM.
Assay [14] addresses Tyrosine-protein kinase ABL1 (Homo sapiens) (UniProt P00519). To be noted: at 0.1 µM.
Assay [15] has the same target. To be noted: at 1 µM.
Assay [16] addresses ALK tyrosine kinase receptor (Homo sapiens) (UniProt Q9UM73). To be noted: at 0.1 µM.
For assay [17] the target is unchanged. To be noted: at 1 µM.
For assay [18], the target named is Tyrosine-protein kinase ABL2 (Homo sapiens) (UniProt P42684). To be noted: at 0.1 µM.
Tyrosine-protein kinase ABL2 (Homo sapiens), sequence (P42684 whole entry): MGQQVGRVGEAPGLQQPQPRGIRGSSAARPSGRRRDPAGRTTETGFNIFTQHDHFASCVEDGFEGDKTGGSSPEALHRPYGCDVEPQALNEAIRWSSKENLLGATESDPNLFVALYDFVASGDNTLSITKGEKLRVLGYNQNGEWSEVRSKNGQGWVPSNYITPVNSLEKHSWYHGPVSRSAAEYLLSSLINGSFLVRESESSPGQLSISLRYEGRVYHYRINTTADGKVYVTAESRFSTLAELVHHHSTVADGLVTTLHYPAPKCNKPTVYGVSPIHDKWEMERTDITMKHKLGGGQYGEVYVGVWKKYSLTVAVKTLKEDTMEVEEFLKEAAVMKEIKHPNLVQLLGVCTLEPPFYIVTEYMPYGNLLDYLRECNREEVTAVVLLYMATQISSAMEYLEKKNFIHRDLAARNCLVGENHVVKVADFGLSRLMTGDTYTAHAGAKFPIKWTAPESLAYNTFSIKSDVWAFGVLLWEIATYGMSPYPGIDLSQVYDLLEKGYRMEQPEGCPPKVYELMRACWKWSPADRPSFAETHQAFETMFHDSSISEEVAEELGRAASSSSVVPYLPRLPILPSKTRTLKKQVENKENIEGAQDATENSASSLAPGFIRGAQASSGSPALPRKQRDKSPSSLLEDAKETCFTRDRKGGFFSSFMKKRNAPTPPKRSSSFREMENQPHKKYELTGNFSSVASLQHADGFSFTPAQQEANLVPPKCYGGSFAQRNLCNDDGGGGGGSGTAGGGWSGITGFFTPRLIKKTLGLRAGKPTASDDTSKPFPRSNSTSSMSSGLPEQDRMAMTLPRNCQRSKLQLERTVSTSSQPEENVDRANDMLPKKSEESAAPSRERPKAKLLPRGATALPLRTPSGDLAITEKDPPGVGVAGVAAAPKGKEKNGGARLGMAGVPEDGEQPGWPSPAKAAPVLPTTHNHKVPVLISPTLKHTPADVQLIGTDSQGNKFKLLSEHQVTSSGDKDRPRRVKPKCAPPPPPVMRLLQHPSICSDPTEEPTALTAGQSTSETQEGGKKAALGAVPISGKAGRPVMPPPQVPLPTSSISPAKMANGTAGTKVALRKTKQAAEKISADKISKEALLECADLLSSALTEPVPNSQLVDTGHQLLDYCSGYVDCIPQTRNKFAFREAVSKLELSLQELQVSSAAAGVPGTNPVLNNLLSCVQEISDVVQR
The target is the same in assay [19]. To be noted: at 1 µM.
The target in assay [20] is Tyrosine-protein kinase receptor UFO (Homo sapiens) (UniProt P30530). To be noted: at 0.1 µM.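 Further: values are mean percent inhibition of AXL from the GSK PKIS screen.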
Tyrosine-protein kinase receptor UFO (Homo sapiens), sequence (P30530 whole entry): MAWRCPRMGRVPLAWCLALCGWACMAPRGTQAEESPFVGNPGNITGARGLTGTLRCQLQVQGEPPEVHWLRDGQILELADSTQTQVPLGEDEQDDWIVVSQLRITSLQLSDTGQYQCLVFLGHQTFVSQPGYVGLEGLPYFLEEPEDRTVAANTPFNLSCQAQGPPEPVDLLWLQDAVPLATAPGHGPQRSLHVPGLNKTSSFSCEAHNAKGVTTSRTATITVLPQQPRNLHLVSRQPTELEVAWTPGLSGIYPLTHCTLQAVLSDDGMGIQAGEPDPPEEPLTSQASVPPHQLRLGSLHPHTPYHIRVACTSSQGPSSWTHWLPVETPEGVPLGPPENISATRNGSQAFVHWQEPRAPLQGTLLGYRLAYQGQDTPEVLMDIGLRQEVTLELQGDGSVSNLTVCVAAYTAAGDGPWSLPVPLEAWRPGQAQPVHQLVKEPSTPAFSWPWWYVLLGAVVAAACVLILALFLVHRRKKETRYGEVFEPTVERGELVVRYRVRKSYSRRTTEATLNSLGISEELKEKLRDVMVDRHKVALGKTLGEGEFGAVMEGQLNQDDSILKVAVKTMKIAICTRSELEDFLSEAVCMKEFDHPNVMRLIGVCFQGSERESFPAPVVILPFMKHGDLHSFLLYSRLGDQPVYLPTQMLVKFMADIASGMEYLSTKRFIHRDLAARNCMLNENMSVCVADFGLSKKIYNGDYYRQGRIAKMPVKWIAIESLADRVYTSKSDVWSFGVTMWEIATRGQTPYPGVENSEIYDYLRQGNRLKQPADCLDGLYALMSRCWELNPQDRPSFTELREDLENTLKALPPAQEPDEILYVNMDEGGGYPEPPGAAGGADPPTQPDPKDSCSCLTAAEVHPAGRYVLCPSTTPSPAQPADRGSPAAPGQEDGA

As usually defined, the inhibition is the relative decrease from the control value, in per cent.

ALK tyrosine kinase receptor (Homo sapiens), sequence (Q9UM73 19-1620 limits assumed): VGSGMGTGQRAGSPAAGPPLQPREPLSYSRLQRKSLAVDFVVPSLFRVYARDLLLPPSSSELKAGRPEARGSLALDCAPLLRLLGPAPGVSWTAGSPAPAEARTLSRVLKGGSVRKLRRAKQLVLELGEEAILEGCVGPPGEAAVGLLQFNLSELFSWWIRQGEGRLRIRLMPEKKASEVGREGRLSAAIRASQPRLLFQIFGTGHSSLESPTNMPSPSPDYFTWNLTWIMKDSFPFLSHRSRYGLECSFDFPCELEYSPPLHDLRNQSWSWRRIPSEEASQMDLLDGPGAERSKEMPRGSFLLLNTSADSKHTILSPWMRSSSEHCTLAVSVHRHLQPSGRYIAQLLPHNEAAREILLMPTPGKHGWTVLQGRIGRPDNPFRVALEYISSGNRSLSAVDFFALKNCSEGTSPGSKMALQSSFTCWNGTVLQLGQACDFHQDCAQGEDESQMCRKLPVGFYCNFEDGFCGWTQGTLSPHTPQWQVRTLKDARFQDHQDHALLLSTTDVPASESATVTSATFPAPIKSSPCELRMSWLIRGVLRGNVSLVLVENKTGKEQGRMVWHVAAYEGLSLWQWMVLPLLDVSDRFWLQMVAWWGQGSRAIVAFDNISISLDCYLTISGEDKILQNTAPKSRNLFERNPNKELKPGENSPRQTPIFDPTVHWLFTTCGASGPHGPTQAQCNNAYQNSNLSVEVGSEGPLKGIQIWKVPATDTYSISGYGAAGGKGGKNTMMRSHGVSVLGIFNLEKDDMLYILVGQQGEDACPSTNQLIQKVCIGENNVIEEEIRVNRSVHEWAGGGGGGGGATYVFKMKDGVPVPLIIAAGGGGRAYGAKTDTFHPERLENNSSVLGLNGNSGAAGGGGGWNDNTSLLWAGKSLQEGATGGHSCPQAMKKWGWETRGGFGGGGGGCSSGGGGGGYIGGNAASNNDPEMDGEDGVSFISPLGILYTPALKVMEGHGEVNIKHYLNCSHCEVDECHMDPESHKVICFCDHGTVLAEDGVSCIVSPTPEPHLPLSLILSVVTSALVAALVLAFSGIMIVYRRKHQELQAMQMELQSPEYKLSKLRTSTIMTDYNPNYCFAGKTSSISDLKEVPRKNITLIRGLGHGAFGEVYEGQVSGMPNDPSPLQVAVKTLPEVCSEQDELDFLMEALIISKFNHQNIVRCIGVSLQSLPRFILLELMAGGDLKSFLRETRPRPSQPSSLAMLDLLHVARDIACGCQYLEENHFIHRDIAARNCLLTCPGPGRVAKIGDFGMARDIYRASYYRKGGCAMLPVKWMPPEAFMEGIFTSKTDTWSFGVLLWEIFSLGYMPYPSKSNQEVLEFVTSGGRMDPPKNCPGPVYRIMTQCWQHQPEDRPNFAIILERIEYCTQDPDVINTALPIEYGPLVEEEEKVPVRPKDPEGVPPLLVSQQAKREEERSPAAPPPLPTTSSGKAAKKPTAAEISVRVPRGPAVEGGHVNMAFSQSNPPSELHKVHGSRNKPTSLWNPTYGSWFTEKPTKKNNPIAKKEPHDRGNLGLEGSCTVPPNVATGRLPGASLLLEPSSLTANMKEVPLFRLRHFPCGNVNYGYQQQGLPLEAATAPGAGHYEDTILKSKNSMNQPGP
Serine/threonine-protein kinase PAK 6 (Homo sapiens), sequence (Q9NQU5 whole entry, looked up): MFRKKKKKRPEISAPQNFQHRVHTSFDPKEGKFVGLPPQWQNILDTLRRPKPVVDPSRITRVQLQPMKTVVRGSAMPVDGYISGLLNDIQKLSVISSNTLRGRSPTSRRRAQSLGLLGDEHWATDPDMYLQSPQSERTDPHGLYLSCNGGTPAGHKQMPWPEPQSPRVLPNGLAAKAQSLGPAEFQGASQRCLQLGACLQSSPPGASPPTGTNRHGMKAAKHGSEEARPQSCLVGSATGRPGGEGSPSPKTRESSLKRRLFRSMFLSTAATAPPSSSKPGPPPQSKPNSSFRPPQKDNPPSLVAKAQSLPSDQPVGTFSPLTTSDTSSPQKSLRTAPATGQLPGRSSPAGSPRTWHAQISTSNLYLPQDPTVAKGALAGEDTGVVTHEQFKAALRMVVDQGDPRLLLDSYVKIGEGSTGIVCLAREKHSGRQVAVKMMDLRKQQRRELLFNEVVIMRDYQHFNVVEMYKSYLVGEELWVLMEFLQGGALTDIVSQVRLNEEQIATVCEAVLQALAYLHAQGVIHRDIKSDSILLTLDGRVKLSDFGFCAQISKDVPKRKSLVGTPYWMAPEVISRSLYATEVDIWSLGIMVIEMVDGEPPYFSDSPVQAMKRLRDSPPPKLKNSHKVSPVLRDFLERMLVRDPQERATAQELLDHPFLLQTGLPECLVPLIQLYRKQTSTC

Take `COc1cccc(-n2nc(C)c3c(N/N=C(\C)c4ccncc4)ncnc32)c1`: the inhibition was -5.25% in assay [1]; 1.05% in assay [2]; 1.53% in assay [3]; 0.51% in assay [4]; 4.07% in assay [5]; -0.39% in [6]. Besides, the inhibition in [7] was 4.06%; in assay [8] it was 0.65%; in [9] it was 3.19%; in [10] it was -2.26%; in [11] it was -0.56%; in [12], 1.07%. Also, the inhibition was 4.85% in [13]; 3.36% in assay [14]; 9.11% in assay [15]; 0.43% in assay [16]; 1.35% in assay [17]; -0.17% in assay [18]. Besides, the inhibition in assay [19] was 5.82%; in [20] it was -2.14%.
On to `COc1cc(Nc2nccc(-c3cnn4ncccc34)n2)cc(OC)c1`, for which the inhibition in assay [1] is -1.82%; in assay [2] it was 6.96%; in assay [3], 46%; in [4] it was 11.9%; in [5], 59.5%; in assay [6], 13.7%. For the same compound, the inhibition in [7] is 63.4%; in [8] it was 18%; in assay [9] it was 68.6%; in assay [10], 5.15%; in [11] it was 40.3%; in assay [12], 13.7%. In addition, the inhibition in [13] is 59.6%; in [14] it was 9.67%; in [15], 62.7%; in assay [16], 5.68%; in [17], 44.8%; in assay [18], 10.5%. Moreover, the inhibition worked out at 69.6% in [19] and 2% in [20].
Turning to `O=C1Nc2ccccc2/C1=C/Nc1ccc2[nH]c(=O)[nH]c2c1`, the inhibition in [1] was -6.29%; in [2], 7.84%; in assay [3], 15%; in [4], 7.55%; in [5], 23.4%; in assay [6], 4.2%. In addition, the inhibition in assay [7] came to 24.6%; in assay [8], 8.42%; in assay [9], 26%; in assay [10] it was 4.38%; in [11], 23.7%; in assay [12], 9.65%. For the same compound, the inhibition in [13] came out at 23.3%; in [14], 8.95%; in assay [15], 25.8%; in [16], 2.88%; in assay [17] it was 16.4%; in assay [18], 7.75%. Moreover, the inhibition in assay [19] is 19.4%; in [20] it was -8.65%.
On to `NS(=O)(=O)c1ccc(N/N=C2\C(=O)Nc3ccc(Cl)cc32)cc1`, for which the inhibition in [1] was 7.73%; in assay [2], -0.63%; in [3] it was 5.98%; in assay [4], 3.92%; in [5] it was 12.9%; in [6], 1.55%. In addition, the inhibition is 12.6% in [7]; 2.4% in assay [8]; 9.91% in assay [9]; 0.91% in [10]; 11.8% in [11]; 1.42% in [12]. The inhibition was 11.1% in assay [13]; 2.16% in [14]; 10.6% in [15]; 1.16% in assay [16]; 5.53% in assay [17]; 5.17% in [18]. Besides, the inhibition is 11.6% in [19] and -1.64% in [20].
Turning to `CS(=O)(=O)Nc1cccc(-c2ccc3c(NC(=O)C4CC4)n[nH]c3c2)c1`, the inhibition in assay [1] is -4.78%; in assay [2], 1.67%; in assay [3], 7%; in assay [4] it was 2.46%; in [5], 16.8%; in assay [6] it was 3.14%. Moreover, the inhibition in [7] came out at 16%; in assay [8] it was 0.49%; in assay [9], 7.01%; in [10] it was 3.71%; in assay [11] it was 30.6%; in assay [12], 1.55%. For the same compound, the inhibition in assay [13] was determined as 11.8%; in assay [14], 1.81%; in [15], 17.9%; in assay [16], 0.61%; in assay [17], 1.09%; in assay [18], 2.46%. Besides, the inhibition in assay [19] worked out at 3.55%; in assay [20] it was 0.1%.
Take `c1ccc(Cc2nc3ccc(Nc4ncnc5ccccc45)cc3[nH]2)cc1`: the inhibition was 7.47% in assay [1]; 2.13% in assay [2]; 4.34% in assay [3]; 1.27% in assay [4]; 3.84% in assay [5]; 0.27% in assay [6]. Moreover, the inhibition worked out at 5.2% in assay [7]; 4.19% in [8]; 6.39% in assay [9]; 2.12% in assay [10]; 4.4% in assay [11]; 5.92% in assay [12]. The inhibition in [13] was determined as 6.3%; in assay [14] it was 4.49%; in assay [15], 11.3%; in assay [16], 1.23%; in [17] it was 5.36%; in assay [18] it was 2.8%. Also, the inhibition in assay [19] was 9.97%; in assay [20] it was -5.03%.
As to `NS(=O)(=O)c1cccc(-c2cc3ccncc3cc2OCc2ccccc2)c1`, the inhibition in assay [1] was -4%; in [2], 1.9%; in [3], 4.18%; in assay [4], 4.37%; in [5] it was 9.55%; in [6], 3.86%. The inhibition was 8.19% in assay [7]; 3.13% in assay [8]; 6.44% in [9]; 3.3% in assay [10]; 2.66% in assay [11]; 2.88% in assay [12]. The inhibition in [13] is 5.09%; in assay [14], 4.3%; in [15], 12.2%; in assay [16], 2.82%; in assay [17], 7.12%; in [18] it was 4.36%. Besides, the figures for the inhibition in [19] and in assay [20] were 15.2% and -7.61%, respectively.
In the case of `O=S(=O)(CCOCc1ccc(-c2ccc3ncnc(Nc4ccc(OCc5cccc(F)c5)c(Cl)c4)c3c2)o1)c1ccccc1`, the inhibition in assay [1] is -7.47%; in assay [2], 0.44%; in assay [3], -0.12%; in assay [4] it was 0.4%; in assay [5], 2.46%; in assay [6], 1.57%. The inhibition in assay [7] is 0.99%; in assay [8] it was 3.02%; in assay [9], 3.04%; in assay [10] it was -0.12%; in [11] it was 0.23%; in [12] it was 1.1%. Further, the inhibition was found to be 1.05% in assay [13]; 2.88% in [14]; 5.13% in [15]; 0.65% in assay [16]; 3.74% in assay [17]; 2.62% in [18]. Besides, the inhibition in [19] was 6.65%; in assay [20], -0.96%.
Turning to `COc1cccc(-n2ncc3c(N/N=C/c4ccc(C)cc4)ncnc32)c1`, the inhibition in assay [1] is -8.44%; in [2] it was 18.9%; in [3] it was 65.3%; in assay [4] it was 28.1%; in [5], 73.5%; in assay [6] it was 25.4%. Also, the inhibition in assay [7] turned out to be 73.7%; in [8], 37.6%; in assay [9], 81.4%; in assay [10], 5.28%; in [11], 23.2%; in assay [12], 31.8%. Further, the inhibition in assay [13] was 76.1%; in assay [14] it was 13%; in assay [15], 62.1%; in assay [16], 12.4%; in assay [17] it was 22.3%; in assay [18] it was 64.2%. Further, the values for the inhibition in [19] and in assay [20] were 40.5% and -3.91%, respectively.
`COc1cc2ncnc(Nc3ccc(C)c(O)c3)c2cc1OC`: the inhibition worked out at 0.34% in [1]; 42.3% in [2]; 85.8% in assay [3]; 48.1% in assay [4]; 87.4% in assay [5]; 42.5% in assay [6]. In addition, the inhibition in [7] was determined as 84.5%; in assay [8], 41.1%; in assay [9] it was 81.8%; in assay [10], 16.5%; in assay [11] it was 68.2%; in [12] it was 53.7%. The inhibition in assay [13] was found to be 89.5%; in assay [14] it was 36.1%; in assay [15] it was 78.5%; in assay [16] it was 4.66%; in assay [17] it was 13.8%; in assay [18], 15.8%. The inhibition was 65.2% in assay [19] and -6.97% in assay [20].
For `Cc1ccc(C(=O)NC2CC2)cc1-c1ccc2[nH]ncc2c1`, the inhibition in [1] was -8.86%; in assay [2], -0.87%; in [3], -0.81%; in [4] it was -1.68%; in assay [5], 1.02%; in [6], 1.39%. In addition, the inhibition in assay [7] was 2.89%; in assay [8], -1.32%; in [9] it was 2.09%; in assay [10] it was -2.71%; in assay [11] it was 2.89%; in assay [12], -1.37%. For the same compound, the inhibition in assay [13] was 0.48%; in [14], -0.56%; in assay [15], 0.77%; in assay [16], -1.6%; in assay [17], -1.66%; in [18], -1.18%. For the same compound, the inhibition in [19] worked out at 0.73%; in [20], 3.54%.
With `CCCN1CCCC(c2ccc(Nc3nc(Nc4cc(F)ccc4C(N)=O)c4cc[nH]c4n3)c(OC)c2)C1` (stereo not given), the inhibition was -5.69% in assay [1]; 3.9% in assay [2]; 5.75% in [3]; 5.07% in assay [4]; 4.96% in [5]; 1.54% in assay [6]. Besides, the inhibition is 5.35% in assay [7]; 4.96% in assay [8]; 7.24% in assay [9]; 4.52% in assay [10]; 12.1% in assay [11]; 4.98% in assay [12]. The inhibition in assay [13] is 9.67%; in assay [14], 3.75%; in assay [15] it was 9.3%; in [16] it was 98.2%; in [17] it was 86.3%; in assay [18] it was 2.38%. Further, the inhibition in assay [19] stood at 3.99%; in [20], 9.62%.
Take `c1ccc(Nc2ncc(-c3ccccc3)o2)cc1`: the inhibition in assay [1] is -5.22%; in assay [2], 2.44%; in assay [3], 8.33%; in assay [4], 6.74%; in assay [5], 20.6%; in assay [6], 1.76%. Also, the inhibition in [7] was 17.6%; in assay [8], 5.59%; in [9], 13.7%; in assay [10] it was -0.57%; in assay [11] it was 7.7%; in assay [12] it was 5.14%. Further, the inhibition in assay [13] was 16.3%; in assay [14], 4.09%; in assay [15], 16.5%; in assay [16], 2.99%; in assay [17], 3.91%; in [18], 5.2%. Besides, the inhibition in assay [19] was 22.7%; in assay [20], -3.91%.
